Screens as filed in PubChem BioAssay.
This is a sample that favours compounds with a hit; in the whole collection about 6.7% have one here.
C diff HTS = inhibitors of Clostridium difficile growth | 86,000 tested, 0.25% active | growth activity, negative = inhibition, % at 16 µg/mL (by protocol) | Clostridium difficile clinical isolate growth, OD600, 24 h; active compounds read low;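 active means mean growth activity at or below -80% and every replicate also at or below -80%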;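 further: 0% = DMSO wells and -100% = levofloxacin 16 µg/mL wells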
T cruzi growth = blocks T. cruzi growth in NIH3T3 culture; T. cruzi beta-gal in NIH3T3, GalScreen luminescence, 90 h; inhibition, % at 8.34 µM; 77,000 tested, 5.9% active; AID 624255;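 active means mean inhibition above about 93%, with at least 55% of replicates each passing it, limit read from the data, passing the limit was not always enough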
Pf Dd2 growth = P. falciparum Dd2 growth inhibition; SYBR Green, 72 h; active compounds read low; activity change, % at 10 µM; 94,000 tested, 2.3% active; AID 1159554; in the data active means activity change below about -80%
Starred values were filed as active, the others as inactive; · = no result shown; ! = not active in a repeat.

SMILES | C diff HTS | T cruzi growth | Pf Dd2 growth
CN(C)C(=O)C[C@H]1CC[C@@H]2[C@H](COC[C@H](O)CN2S(=O)(=O)c2ccccc2Cl)O1 | -1 | -130 | 54
CCCNC(=O)N1[C@H](C#N)[C@H](c2ccc(-c3ccccc3F)cc2)[C@@H]1CO | 18 | 91 | -87*
COc1cccc(C#Cc2ccc([C@@H]3[C@@H](C#N)N(C(=O)C4CC4)[C@@H]3CO)cc2)c1 | 6 | 83 | 0
COc1ccc2c3c(n(C)c2c1)[C@H](CO)N(Cc1ccccc1OC)CC31CN(CC2CCOCC2)C1 | 7 | · | -89*
C[C@H](CO)N1C[C@H](C)[C@@H](CN(C)S(=O)(=O)c2ccc(F)cc2)Oc2c(NS(=O)(=O)c3ccc(Cl)cc3)cccc2C1=O | -12 | 27 | 10
COc1cccc(CNC(=O)C[C@H]2C=C[C@@H](NS(=O)(=O)c3ccccc3OC)[C@H](CO)O2)c1 | 3 | 42 | 2
COc1ccc(NC(=O)Nc2ccc3c(c2)CC(=O)N([C@@H](C)CO)C[C@H](C)[C@H](CN(C)CC2CC2)O3)cc1 | -4 | 11 | -78
C[C@@H]1CN([C@@H](C)CO)C(=O)c2cccc(NC(=O)CCCCCC(=O)Nc3ccccc3N)c2O[C@H]1CN(C)C(=O)Nc1ccc(C(F)(F)F)cc1 | 0 | · | -84*
CCCNC(=O)N1CC2(CCN(C(=O)CN(C)C)CC2)c2c(n(C)c3cc(OC)ccc23)[C@H]1CO | -4 | · | -88*
O=C(Nc1ccc(F)cc1)N1CCCCN2[C@@H](CO)[C@@H](c3ccc(-c4cccc(F)c4)cc3)[C@@H]2C1 | -99* | 51 | -53
COc1ccccc1CN1C[C@@H]2N[C@H](C1)[C@@H]2c1ccc(-c2cccnc2)cc1 | -3 | · | -87*
C[C@@H]1CN([C@@H](C)CO)C(=O)Cc2cc(NS(=O)(=O)c3ccc(Cl)cc3)ccc2O[C@H]1CN(C)S(=O)(=O)c1ccc(Cl)cc1 | 17 | -53 | -85*
CCC(=O)N1CCC2(CC1)CN(S(=O)(=O)c1ccccc1)[C@H](CO)c1[nH]c3cc(OC)ccc3c12 | -13 | · | -86*
COc1ccc(C#Cc2ccc([C@H]3[C@H](CO)N4CCCCN(Cc5ccccc5F)C[C@@H]34)cc2)cc1 | -97* | 62 | -80
C[C@@H]1CN([C@H](C)CO)C(=O)c2cc(NC(=O)CCC(F)(F)F)ccc2O[C@@H](C)CCCCO[C@H]1CN(C)Cc1ccc(Cl)c(Cl)c1 | 2 | 44 | -83*
C[C@@H]1CN([C@H](C)CO)C(=O)c2cc(NC(=O)c3ccccc3)ccc2O[C@@H](C)CCCCO[C@H]1CN(C)C(=O)CCC(F)(F)F | -3 | -22 | -23
COc1ccc(CN(C)C[C@@H]2OCCCC[C@H](C)Oc3ccc(NC(=O)Nc4ccc(C(F)(F)F)cc4)cc3C(=O)N([C@@H](C)CO)C[C@H]2C)cc1 | -83* | 69 | -49
O=C(C1CCC1)N1CCCCN2[C@H](CO)[C@@H](c3ccc(C#CC4CCCC4)cc3)[C@@H]2C1 | 23 | 94 | 13
COc1ccccc1CN1[C@@H]2CN(C(=O)C3CCCCC3)c3ccccc3[C@@H]2[C@@H]1CO | 3 | 61 | -28
C/C=C/c1ccc([C@@H]2[C@@H](CO)N(C(C)=O)C23CN(C(=O)c2ccc(F)cc2)C3)cc1 | -5 | · | -20
CCCNC(=O)N1CCC2(CC1)CN(S(C)(=O)=O)[C@H](CO)c1c2c2ccc(OC)cc2n1C | 3 | · | -83*
COC(=O)C[C@H]1CC[C@@H]2[C@@H](COc3ccc(NC(=O)c4ccc(OC)cc4)cc3C(=O)N2C)O1 | 1 | 12 | 0
C[C@@H]1CCCCO[C@@H](CN(C)CC2CCCCC2)[C@H](C)CN([C@H](C)CO)C(=O)c2cc(NC(=O)Nc3ccc4c(c3)OCO4)ccc2O1 | 3 | 79 | -81*
COc1ccccc1-c1ccc([C@H]2[C@H]3CN(C(=O)NC4CCCC4)CCCCN3[C@H]2CO)cc1 | 3 | 69 | 10
COc1ccccc1C#Cc1ccc([C@H]2[C@@H](CO)N(C(=O)C3CCCCC3)[C@H]2C#N)cc1 | -3 | 83 | -91*
SMILES | C diff HTS | T cruzi growth | Pf Dd2 growth
C[C@H](CO)N1C[C@H](C)[C@H](CN(C)S(=O)(=O)c2ccccc2)Oc2ccc(NC(=O)CCC(F)(F)F)cc2CC1=O | 3 | 23 | 18
O=C(C[C@@H]1C[C@H]2c3cc(NC(=O)CC4CC4)ccc3O[C@H]2[C@@H](CO)O1)NCc1ccncc1 | 3 | -9 | 15
COc1ccccc1-c1ccc(C2[C@@H]3CN(Cc4cccc(F)c4)C[C@H]2N3)cc1 (stereo not given in full) | -90*! | · | -36
C[C@H]1CN([C@@H](C)CO)C(=O)c2cccc(NC(=O)C3CCOCC3)c2O[C@@H]1CN(C)S(=O)(=O)c1cccs1 | 0 | 97 | 12
C[C@H]1CN([C@@H](C)CO)C(=O)c2cc(NS(=O)(=O)c3ccc(Cl)cc3)ccc2O[C@H]1CN(C)Cc1ccc(-c2ccccc2)cc1 | 10 | 31 | 10
C[C@@H]1CN([C@@H](C)CO)C(=O)c2cccc(NC(=O)C3CCOCC3)c2O[C@@H]1CN(C)Cc1ccc(Cl)c(Cl)c1 | -3 | 12 | -28
C[C@H]1CN([C@@H](C)CO)C(=O)c2cc(C#Cc3cccc(F)c3)cnc2O[C@H]1CN(C)C(=O)C1CCOCC1 | -7 | 74 | -8
Cc1cccc(-c2ccc([C@H]3[C@@H](CO)N4C(=O)CN(C(=O)c5cccnc5)C[C@H]34)cc2)c1 | -5 | · | -47
Cc1noc(C)c1S(=O)(=O)Nc1ccc2c(c1)C(=O)N([C@H](C)CO)C[C@@H](C)[C@@H](CN(C)Cc1ccc(C(F)(F)F)cc1)OCCCC[C@H](C)O2 | · | 87 | -41
N#C[C@@H]1[C@@H](c2ccccc2)[C@@H](CO)N1C(=O)c1cccnc1 | -18 | 22 | 43
C[C@H]1CN([C@@H](C)CO)C(=O)c2ccccc2-c2ccccc2CO[C@H]1CN(C)C(=O)c1ccc(F)cc1 | 5 | 22 | 29
C[C@H]1CCCCO[C@H](CN(C)C(=O)Nc2cccc3ccccc23)[C@@H](C)CN([C@@H](C)CO)C(=O)c2cc(NC(=O)Nc3cccc4ccccc34)ccc2O1 | · | 50 | -33
Cc1noc(C)c1S(=O)(=O)Nc1ccc2c(c1)C(=O)N([C@@H](C)CO)C[C@H](C)[C@@H](CN(C)Cc1ccc(C(=O)Nc3ccccc3N)cc1)O2 | 11 | · | -68
C[C@H]1CN([C@@H](C)CO)C(=O)c2cccc(NC(=O)Nc3ccccc3)c2O[C@@H]1CN(C)CC1CC1 | -2 | · | -2
O=C(C[C@@H]1CC[C@@H]2[C@H](COC[C@@H](O)CN2C(=O)Nc2ccc(Cl)c(Cl)c2)O1)NC1CCC1 | -98* | -86 | ·
C[C@@H]1CCCCO[C@@H](CN(C)S(=O)(=O)c2ccc(Cl)cc2)[C@H](C)CN([C@H](C)CO)C(=O)c2cc(NC(=O)Nc3ccc(F)cc3)ccc2O1 | 8 | 89 | -81*
